Data: the supplement of paper PMC10600219
Structures can show the parent of a compound that is named as a salt. Whole data set: some 2,800 compounds, median “cell viability relative to vehicle” near 0.98, cut for the lowest 2% near 0.45. The sample holds the lowest values, similar compounds and a random draw of the others, so the mix is not that of the screen.

Test system: NCI-H2228 alectinib-DTP
Test: cell viability relative to vehicle (fraction of vehicle); NCI-H2228 is an ALK-positive lung cancer line and DTP means drug-tolerant persister; higher = less growth inhibition
Details: 100 nM; treatment time 6 days
Outline: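 Each value is viability relative to vehicle-treated cells, measured as ATP with the CellTiter-Glo 3D Cell Viability Assay. Parental NCI-H2228 cells and drug-tolerant persisters (1000 nM targeted drug, 13 days) in 384-well plates received the 3114-agent TargetMol anti-cancer compound library at 100 nM, or DMSO, and were read 6 days later.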

First: CC(C)[C@]12O[C@H]1[C@@H]1O[C@]13[C@]1(O[C@H]1C[C@H]1C4=C(CC[C@@]13C)C(=O)OC4)[C@@H]2O [Triptolide]
Second: C[C@]12CC[C@H](O)C[C@H]1CC[C@@H]1[C@@H]2CC[C@]2(C)[C@@H](c3ccc(=O)oc3)C[C@H]3O[C@]132 [Resibufogenin]
The cell viability of the first is lower: 0.133 for the first, 1.07 for the second.

Compared with `CCCC(C)(C)c1ccc2c(c1)OC(C)(C)[C@@H]1CC=C(C)C[C@@H]21`, `C[C@@H]1CCC=C2C(=O)C[C@H]3OOC(C)(C)[C@H]3[C@]21C` [Nardosinone] is higher in cell viability: 0.862 for the first, 0.941 for the second.

Going from `Cc1ccc(/N=C/N(C)/C=N/c2ccc(C)cc2C)c(C)c1` [Amitraz] to `COc1ccc2c(c1)[nH]c1c(C)nccc12` [Harmine], the cell viability falls from 0.902 to 0.801.

Going from `COc1ccc2c(c[n+](C)c3c4cc5c(cc4ccc23)OCO5)c1OC` [Chelerythrine chloride] to `COc1ccc2c(c1OC)CN1CCc3cc4c(cc3C1C2)OCO4` (stereo unspecified) [Tetrahydroberberine THB], the cell viability falls from 1.04 to 1.01.

First: COc1ccc2c(c[n+](C)c3c4cc5c(cc4ccc23)OCO5)c1OC [Chelerythrine]
Second: COc1ccc2c(c1O)-c1c(OC)c(OC)cc3c1[C@H](C2)N(C)CC3 [(+)-Isocorydine hydrochloride]
The cell viability of the first is higher: 1.03 for the first, 0.9 for the second.

First: CC(=O)O[C@H]1C(=O)[C@@]2(C)[C@H]([C@H](OC(=O)c3ccccc3)[C@]3(O)C[C@H](O)C(C)=C1C3(C)C)[C@]1(OC(C)=O)CO[C@@H]1C[C@@H]2O [Baccatin III]
Second: CC(=O)OC(C)(C)/C=C/C(=O)[C@](C)(O)[C@H]1[C@H](O)C[C@@]2(C)[C@@H]3CC=C4[C@H](C[C@H](O)C(=O)C4(C)C)[C@]3(C)C(=O)C[C@]12C [Cucurbitacin B]
The cell viability of the first is higher: 1 for the first, 0.146 for the second.

First: C/C(=C\c1csc(C)n1)[C@@H]1C[C@@H]2O[C@]2(C)CCC[C@H](C)[C@H](O)[C@@H](C)C(=O)C(C)(C)[C@@H](O)CC(=O)O1 [Epothilone B]
Second: C/C(=C\c1csc(C)n1)[C@@H]1C[C@@H]2O[C@@H]2CCC[C@H](C)[C@H](O)[C@@H](C)C(=O)C(C)(C)[C@@H](O)CC(=O)O1 [Epothilone A]
The cell viability of the first is lower: 0.433 for the first, 0.529 for the second.

Going from `C[C@@H]1C(=O)O[C@H]2[C@H](O)[C@@]34O[C@@H]5OC(=O)[C@H](O)[C@@]56[C@H](C(C)(C)C)[C@H](O)C(OC3=O)[C@]64[C@@]12O` (stereo partly specified) [Ginkgolide C] to `C[C@H]1C(=O)O[C@@H]2CCN3CC=C(COC(=O)[C@](C)(O)[C@]1(C)O)[C@H]23` [Monocrotaline], the cell viability falls from 0.969 to 0.941.

First: C/C=C/c1cc(OC)c(OC)cc1OC [alpha-Asarone]
Second: COc1ccc(/C=C/C=C2C(=O)NC(=O)NC2=O)cc1
The cell viability of the first is lower: 0.92 for the first, 0.972 for the second.

First: NC[C@H](CC(=O)O)c1ccc(Cl)cc1 [(R)-baclofen]
Second: NCC(CC(=O)O)c1ccccc1 (stereo unspecified) [Phenibut]
The cell viability of the first is higher: 1.07 for the first, 1.03 for the second.

Going from `NCCc1c[nH]c2ccccc12` [Tryptamine] to `CCc1c2c(nc3ccccc13)-c1cc3c(c(=O)n1C2)COC(=O)[C@]3(O)CC` [7-Ethylcamptothecin], the cell viability falls from 1.12 to 0.361.

First: NCCCNCCCN [Bis(3-aminopropyl)amine]
Second: O=P(O)(NCCCl)NCCCl [Palifosfamide]
The cell viability of the first is lower: 0.833 for the first, 1.17 for the second.

First: CCC(C)C(=O)O[C@@H]1[C@@H](OC(C)=O)[C@]2(C)[C@H](C(C)=O)CC[C@@]23O[C@]32CC[C@H]3C[C@@H](O[C@H]4C[C@@H](OC)[C@H](O[C@@H]5O[C@H](C)[C@@H](O)[C@@H](OC)[C@H]5O)[C@@H](C)O4)CC[C@]3(C)[C@@H]12 (stereo partly specified) [Tenacissoside H]
Second: CO[C@H]1C[C@H](O[C@H]2CC[C@]3(C)[C@H]4CC[C@]5(C)[C@@H](C6=CC(=O)OC6)CC[C@]5(O)[C@@H]4CC[C@]3(O)C2)O[C@H](C)[C@H]1O[C@@H]1O[C@H](CO)[C@@H](O)[C@H](O)[C@H]1O [Periplocin]
The cell viability of the first is higher: 1.14 for the first, 0.443 for the second.

Compared with `CC(=O)O[C@H]1C[C@H](O[C@H]2[C@@H](O)C[C@H](O[C@H]3[C@@H](O)C[C@H](O[C@H]4CC[C@@]5(C)[C@H](CC[C@@H]6[C@@H]5C[C@@H](O)[C@]5(C)[C@@H](C7=CC(=O)OC7)CC[C@]65O)C4)O[C@@H]3C)O[C@@H]2C)O[C@H](C)[C@H]1O[C@@H]1O[C@H](CO)[C@@H](O)[C@H](O)[C@H]1O` [Lanatoside C], `CC(=O)O[C@H]1[C@H]2O[C@]23[C@@H]2CC[C@@H]4C[C@@H](O)CC[C@]4(C)[C@H]2CC[C@]3(C)[C@H]1c1ccc(=O)oc1` [Cinobufagin] is lower in cell viability: 0.49 for the first, 0.142 for the second.

Going from `CCC12C=CCN3CC[C@@]4(c5ccc(OC)cc5N(C)[C@H]4[C@@](O)(C(=O)OC)[C@@H]1OC(C)=O)[C@@H]32` (stereo partly specified) [Vindoline] to `CC(=O)O[C@H]1CC[C@H]2[C@@H]3CCC4=CC(=O)CCC4=C3C=C[C@]12C` [Trenbolone acetate], the cell viability rises from 1.1 to 1.15.

Compared with `N#CC(C#N)=Cc1ccc([N+](=O)[O-])c(O)c1`, `CC(=O)Nc1ccc(OC[C@](C)(O)C(=O)Nc2ccc([N+](=O)[O-])c(C(F)(F)F)c2)cc1` [Andarine] is lower in cell viability: 1.05 for the first, 0.917 for the second.

Compared with `C[C@H]1CCC/C=C/[C@@H]2C[C@H](O)C[C@H]2[C@H](O)/C=C/C(=O)O1` [Brefeldin A], `C[C@]12CC[C@H](O)C[C@H]1CC[C@@H]1[C@@H]2CC[C@]2(C)[C@@H](c3ccc(=O)oc3)CC[C@]12O` [Bufalin] is higher in cell viability: 0.0894 for the first, 0.101 for the second.

Going from `C[N+]1([O-])[C@@H]2CC(OC(=O)[C@H](CO)c3ccccc3)C[C@H]1[C@@H]1O[C@@H]12` (stereo partly specified) [Scopolamine N-oxide HBr] to `N#C[C@H](O[C@@H]1O[C@H](CO[C@@H]2O[C@H](CO)[C@@H](O)[C@H](O)[C@H]2O)[C@@H](O)[C@H](O)[C@H]1O)c1ccccc1` [Amygdalin], the cell viability falls from 1.07 to 0.879.

Going from `Nc1ncnc2c1ccn2[C@@H]1O[C@H](CO)[C@@H](O)[C@H]1O` [Tubercidin] to `N#C/C=C1/C=C[C@@H](O)[C@H](O)[C@H]1O[C@@H]1O[C@H](CO)[C@@H](O)[C@H](O)[C@H]1O` [Griffonin], the cell viability rises from 0.389 to 0.984.

Going from `C[C@H](CS(C)(=O)=O)n1ccc2c(C(F)(F)F)c(C#N)ccc21` to `Cc1c(N[C@@H](c2nnc(-c3ccc(C#N)cc3)o2)[C@H](C)O)ccc(C#N)c1Cl` [Testolone], the cell viability rises from 1.09 to 1.21.

Going from `C[C@]12CC[C@H](O)C[C@H]1CC[C@@H]1[C@@H]2CC[C@]2(C)[C@@](O)(c3ccoc3)CC[C@]12O` [Rostafuroxin] to `C[C@]12CC[C@H](O)C[C@@H]1CC[C@@H]1[C@@H]2CC[C@]2(C)C(=O)CC[C@@H]12` [Epiandrosterone], the cell viability falls from 0.988 to 0.814.

Compared with `Cc1c(C(=O)Nc2cccc(C(F)(F)F)c2)cc(-c2ccccc2)n1CCCN1CCOCC1`, `CC[C@@]1(O)C(=O)OCc2c1cc1n(c2=O)Cc2cc3ccccc3nc2-1` [(S)-(+)-Camptothecin] is lower in cell viability: 0.946 for the first, 0.36 for the second.

Compared with `Cc1ccccc1-n1c(Cn2cnc3c(N)ncnc32)nc2cccc(C)c2c1=O`, `O=C(/C=C/c1ccccc1)OC[C@H]1O[C@@H](O[C@@H]2OC=C[C@H]3[C@H](O)[C@@H]4O[C@]4(CO)[C@@H]23)[C@H](O)[C@@H](O)[C@@H]1O` [Picroside I] is lower in cell viability: 1.07 for the first, 1.06 for the second.

Going from `C=C1C2CC3(C1O)C1CC4C5(C)CCC(O)C4(C1N(CC)C5)C3CC2=O` (stereo unspecified) [Napellonine] to `CC1=C[C@H]2[C@@]3(O)[C@H](C)[C@@H](O)[C@]4(O)[C@H]([C@@H]3C=C(CO)C[C@]2(O)C1=O)C4(C)C` [Phorbol], the cell viability rises from 0.931 to 0.999.

Going from `CCO[C@H]1O[C@@H]2O[C@@]3(C)CC[C@H]4[C@H](C)CC[C@@H]([C@H]1C)[C@@]24OO3` [Arteether] to `Clc1ccc([C@]23CNC[C@H]2C3)cc1Cl` [Amitifadine hydrochloride], the cell viability rises from 0.856 to 1.06.

Compound `N#Cc1nn(-c2c(Cl)cc(C(F)(F)F)cc2Cl)c(N)c1[S+]([O-])C(F)(F)F` (stereo unspecified) [Fipronil] has a cell viability of 0.905.
